Reference: PubChem BioAssay (NCI)
About 83,000 compounds went through this panel and 20% of them were active in at least one assay; those are over-represented in the sample as a whole.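 48-hour exposure, single concentration, 96-well plates; percent growth endpoint where 0 means no net growth. Active: below 10.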 Values without a mark were called inactive. Activity calls are given as the source filed them.

Tests used:
Assay in all cases: NCI-60 one-dose screen, 48 h (100 = growth as untreated, 0 = no growth, -100 = all killed)
[1] = tested on: NCI-H23 lung; details: 10 µM unless noted
[2] = tested on: NCI-H226 lung; details: 10 µM unless noted
[3] = tested on: NCI-H322M lung; details: 10 µM unless noted
[4] = tested on: HOP-62 NSCLC; details: 10 µM unless noted
[5] = tested on: NCI-H460 lung; details: 10 µM unless noted
[6] = tested on: 786-0 renal; details: 10 µM unless noted
[7] = tested on: MDA-MB-231 breast; details: 10 µM unless noted
[8] = tested on: SF-268 CNS; details: 10 µM unless noted
[9] = tested on: SF-539 CNS; details: 10 µM unless noted
[10] = tested on: M14 melanoma; details: 10 µM unless noted
[11] = tested on: HCT-15 colon; details: 10 µM
[12] = tested on: U251 CNS; details: 10 µM unless noted
[13] = tested on: UO-31 renal; details: 10 µM unless noted
[14] = tested on: SK-OV-3 ovarian; details: 10 µM unless noted
[15] = tested on: OVCAR-3 ovarian; details: 10 µM unless noted
[16] = tested on: MDA-MB-435 melanoma; details: 10 µM unless noted
[17] = tested on: SW-620 colon; details: 10 µM unless noted
[18] = tested on: MCF7 breast; details: 10 µM unless noted
[19] = tested on: HCT-116 colon; details: 10 µM unless noted
[20] = tested on: KM12 colon; details: 10 µM unless noted

Row | SMILES | growth [1] | growth [2] | growth [3] | growth [4] | growth [5] | growth [6] | growth [7] | growth [8] | growth [9] | growth [10] | growth [11] | growth [12] | growth [13] | growth [14] | growth [15] | growth [16] | growth [17] | growth [18] | growth [19] | growth [20]
1 | O1[As]2O[As]3O[As]1O[As](O2)O3 | 6.46% (active) | 0.918% (active) | 38.2% | -41.6% (active) | 3.94% (active) | 10.7% | -22.8% (active) | 5.42% (active) | -4.27% (active) | -24.2% (active) | -23.4% (active) | -69.2% (active) | -7% (active) | 38% | -35.3% (active) | 14.1% | 4.74% (active) | 6.19% (active) | -10.3% (active) | 39%
2 | COc1cc(N(CCCl)CCCl)ccc1C=Nc1ccccc1C(=O)O | 101% | 94.7% | 95.7% | 110% | 81.1% | 110% | 96.8% | 103% | 102% | 98.2% | 97.7% | 95.8% | 78.5% | 105% | 97.8% | 102% | 91.6% | 93.7% | 108% | 71.1%
3 | CCOC(=O)/C(C#N)=C/c1ccc(N(CCCl)CCCl)cc1 | 94.9% | 72.2% | 110% | 81.7% | 41.4% | 84.1% | 90.8% | 77.5% | 84.9% | 105% | 91.1% | 92% | 79.3% | 92.6% | 108% | 94.4% | 87.3% | 71.9% | 97% | 106%
4 | CCOC(=O)/C=C(\C)Nc1ccc(N/C(C)=C/C(=O)OCC)c2c1Oc1ccccc1O2 | 89.7% | 93.2% | 110% | 117% | 122% | 88.2% | 79% | 107% | 105% | 107% | 100% | 99.2% | – | 107% | 92.6% | 101% | 99.4% | 93.7% | 105% | 97.6%
5 | CCC1CN1P(=O)(OCCOC)N1CC1CC (stereo not drawn) | 114% | 109% | 101% | 111% | 111% | 103% | 107% | 109% | 97.1% | 109% | 99.4% | 102% | 88.6% | 118% | 119% | 98.9% | 106% | 99.4% | 104% | 114%
6 | CCN(CC)CCOc1c(C(C)C)cccc1C(C)C | 104% | 111% | 88.3% | 96.7% | 112% | 99.6% | 109% | 107% | 116% | 99.2% | 98.4% | 98.6% | 94.4% | 112% | 107% | 114% | 106% | 94.2% | 95.2% | 99.3%
7 | O=C(O)c1[nH]c(=O)[nH]c(=O)c1F | 93% | 86.2% | 92.5% | 124% | 47.9% | 105% | 108% | 86.7% | 82.5% | 86.6% | 93.6% | 87.2% | 65.9% | 112% | 106% | 74.7% | 72.7% | 109% | 79.3% | 69.3%
8 | O=C(CCCN1CCC2(CC1)C(=O)NCN2c1ccc(F)cc1)c1ccc(F)cc1 | 98.2% | 78.4% | 90% | 95.9% | 96.8% | 101% | 98.1% | 112% | 93.2% | 97.3% | 105% | 102% | 83.6% | 98.4% | 124% | 109% | 106% | 85.9% | 88.6% | 108%
9 | N#C[Se]CCCNS(=O)(=O)C1CC2C=CC1C2 (stereo not drawn) | -37.5% (active) | -66.5% (active) | -19.9% (active) | -71.6% (active) | -18.3% (active) | -87.4% (active) | -71.8% (active) | -55.7% (active) | -77.9% (active) | -47.9% (active) | -1.27% (active) | -76.6% (active) | -98.7% (active) | -36.4% (active) | -63.6% (active) | -41.2% (active) | 1.26% (active) | 2.16% (active) | -31.9% (active) | -5.35% (active)
10 | Nc1c(Br)cc2c3c(cccc13)-c1ccccc1-2 | 61.7% | 89.3% | 91.2% | 82.9% | 88.4% | 94.9% | 48.7% | 87.7% | 77.7% | 58.5% | 49.3% | 60.1% | 42.4% | 87.7% | 64.4% | 78.8% | 90.4% | 38.7% | 81.4% | 57.4%
11 | CC(C)(NC(=O)c1nn(CCCCCF)c2ccccc12)c1ccccc1 | 101% | 80.2% | 105% | 94.2% | 102% | 89.3% | 98.1% | 96% | 100% | 85.5% | 96.3% | 84.4% | 76.3% | 87.8% | 105% | 103% | 102% | 98.3% | 66.9% | 107%
12 | COc1ccccc1N1CCN(CCc2c[nH]c3cc4c(cc23)OCO4)CC1 | 71.9% | 79.3% | 72.1% | 63.2% | 51.6% | 79% | 79.8% | 91.6% | 77.8% | 68.9% | 68% | 85.4% | 33.2% | 104% | 91.2% | 78% | 88.6% | 78.7% | 42.5% | 84%
13 | COC(=O)C[Se]C(=O)c1ccccc1OC(C)=O | 76.2% | 56.3% | 77.5% | 32.7% | 76.5% | 89.8% | 71.3% | 72.3% | 75.1% | 49.3% | 46.4% | 66.3% | 35.7% | 221% | 84.5% | 87.9% | 97.8% | 65.5% | 10.9% | 22.1%
14 | COc1ccc(C2SCC(=O)Nc3c2c(C)nn3-c2nc3ccc(C)cc3s2)cc1O (stereo not drawn) | 55.3% | 67.6% | 56.3% | 38.3% | 15.7% | 58.4% | 36% | 44.8% | 31% | – | 23.9% | 31.3% | 28.4% | 44.2% | 5.66% (active) | -25.5% (active) | 28.1% | 15.4% | 34.1% | 16.2%
15 | O=c1[nH]c2cc(Cl)ccc2n1C1CCN(CCCC(c2ccc(F)cc2)c2ccc(F)cc2)CC1 | 59.7% | 126% | 78.1% | 67.2% | -49.2% (active) | 11.5% | 29.2% | 24.8% | 15.5% | -52.2% (active) | -30.3% (active) | 29.4% | -48.3% (active) | 78.1% | -99.6% (active) | 18.2% | -80.7% (active) | -32.4% (active) | 3.23% (active) | -94.6% (active)
16 | O=C(CCl)NCNC(=O)CCl | 97.8% | 112% | 100% | 97.2% | 103% | 107% | 99.7% | 98.1% | 101% | 91.5% | 91.4% | 87.9% | 93.5% | 98.8% | 105% | 93.9% | 100% | 85.1% | 92.1% | 104%
